# Experimental data as given in PubChem BioAssay AID1345085 (National Center for Advancing Translational Sciences (NCATS), 2018).
# Results filed as inconclusive are left out. The source made the active and inactive calls. Calls follow the shape of the dose curve; as a rule, active = well fitted cell-killing curve with a large enough effect; inconclusive = small, poorly fitted or top-dose-only effect, or effect the other way; inactive = no such curve, though single readings can be large or run the other way.
# Tested on: HeLa
# Experiment: Confirmatory qHTS for gynecologic anti-cancer compounds from libraries of approved drugs and bioactive compounds; also: nearly all actives have a fitted effect of over 55% in size
# Settings: gynecologic cancer cell panel viability, ATPlite luminescence, 48 h; series mostly up to 57.6 µM
# Outline: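 ATPlite luminescence read-out of cell viability; IC50 from 11-point 1:3 titrations, 57.5 uM to 0.977 nM, 48 h compound exposure at 37 C, 5% CO2. Cells seeded at 1,000/well 16 h before dosing.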
# Potency is read from the fitted curve at half-maximal effect.
row,SMILES,Potency
1,C=C(C)[C@H]1Cc2c(ccc3c2O[C@@H]2COc4cc(OC)c(OC)cc4[C@@H]2C3=O)O1,0.243 µM (active)
2,C[C@]12CC[C@H]3[C@@H](CCC4=CC(=O)CC[C@@H]43)[C@@H]1CC[C@@H]2OC(=O)CCc1ccccc1,2.73 µM (active)
3,CCNC(=O)C[C@@H]1N=C(c2ccc(Cl)cc2)c2cc(OC)ccc2-n2c(C)nnc21,1.53 µM (active)
4,C[C@H]1CCC/C=C/C2C[C@H](O)C[C@H]2[C@H](O)/C=C/C(=O)O1 (stereo partly drawn),0.172 µM (active)
5,C/C=C(/C)C(=O)O[C@H]1C(C)=C2[C@H]([C@@H]1OC(=O)CCCCCCC)[C@@](C)(OC(C)=O)C[C@H](OC(=O)CCC)[C@@]1(O)[C@H]2OC(=O)[C@@]1(C)O,0.0611 µM (active)
6,O=C(O)Cc1ccccc1,inactive
7,CCC(=O)O[C@H]1CC[C@H]2[C@@H]3CCC4=CC(=O)CC[C@]4(C)[C@H]3CC[C@]12C,4.32 µM (active)
8,Cc1sc2c(c1C)C(c1ccc(Cl)cc1)=NC(CC(=O)OC(C)(C)C)c1nnc(C)n1-2 (stereo not drawn),0.769 µM (active)
